Data published in PubChem BioAssay AID504850 (National Center for Advancing Translational Sciences (NCATS), 2011).
The whole screen tested about 2,300 compounds, of which about 1,200 (52%) were called active. Not shown: some 34% with an inconclusive outcome. So high a share suggests a set chosen from earlier hits. Some of the results follow. A number with no mark means an inactive call. The call rests on the fitted dose curve; in most records, active means well fitted inhibition curve with a large enough effect; inconclusive means small, poorly fitted or top-dose-only effect, or effect the other way; inactive means no such curve, though single readings can be large or run the other way.

Test: Confirmation screen for delayed death inhibitors of the malarial parasite plastid, 48 hour incubation; further: nearly all actives have a fitted effect of over 65% in size
Conditions: P. falciparum-infected erythrocytes, luciferase growth; series mostly up to 28.7 µM; activity change, negative = inhibition: at the top concentration
Procedure, shortened: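 Single-generation (48 h, 37 C) exposure of integrated firefly luciferase-reporter P. falciparum in red cells, 0.1% parasitemia at 2% hematocrit, Albumax-supplemented RPMI. Falling luciferase signal marks parasite growth inhibition.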
On the % scale 0 is the no-effect control and ±100 the full control effect; potency means the concentration at half of the fitted maximal effect.

Row | Compound | Potency | activity change, negative = inhibition [%]
1 | COc1ccc(CN(C(=O)/C=C/C(=O)c2ccc(OC)cc2O)C(C(=O)NC2CCCCC2)c2ccncc2)cc1 (stereo not given) | 7.94 µM (active) | –
2 | COc1ccc(-c2cc(C(=O)N/N=C/c3ccc4c(c3)OCO4)c3ccccc3n2)c(OC)c1 | 7.94 µM (active) | –
3 | COCCCNC(=O)c1cc2cc3cc(OC)ccc3nc2o1 | 5.01 µM (active) | –
4 | CCn1c(=O)n(CC)c2cc(N3CCCC3)c(NC(=O)c3ccc(C)cc3)cc21 | 11.2 µM (active) | –
5 | CCn1c(Cc2ccccc2)nnc1SCC(=O)Nc1nc(C)cs1 | 12.6 µM (active) | –
6 | COc1cccc2sc(Nc3nnc(-c4ccc(F)cc4)o3)nc12 | 7.08 µM (active) | –
7 | COc1ccc(CNC(=O)c2cc(S(=O)(=O)N3CCOCC3)cn2C)cc1 | – | -18.3
8 | Cn1c(=O)n(C)c2cc(NC(=O)CCl)ccc21 | 2.24 µM (active) | –
9 | COCCNC(=O)c1cccc(OC2CCN(Cc3ccc(C(C)C)cc3)CC2)c1 | 14.1 µM (active) | –
10 | CCc1nc(SCC(=O)N2c3ccccc3CC2C)c2c(C)c(C)sc2n1 (stereo not given) | 11.2 µM (active) | –
11 | Cc1ccc(-n2c(-c3ccc(Cl)cc3)c[n+]3c2CCC3)cc1 | 0.355 µM (active) | –
12 | CCOc1ccc(-c2cc(C(=O)N/N=C(\C)c3cccnc3)c3ccccc3n2)c(OCC)c1 | 14.1 µM (active) | –
13 | Cc1cc(C)n2nc(SCC(=O)N3CCN(c4ccc(F)cc4)CC3)nc2n1 | 12.6 µM (active) | –
14 | Cc1sc2nc[nH]c(=O)c2c1-c1ccc(Cl)cc1 | – | -18.2
15 | C#CCn1c(S(=O)(=O)Cc2ccc(F)cc2)nc(-c2ccccc2)c1-c1ccccc1 | 14.1 µM (active) | –
16 | O=C(NCc1ccc2c(c1)OCO2)c1nc(S(=O)(=O)Cc2ccccc2)ncc1Cl | – | -8.24
17 | CC(C)C(=O)NCCSc1c[nH]c2ccccc12 | – | -11.4
18 | CCCc1c(C)c2cccc(C)c2[nH]c1=O | – | -16.3
19 | CC(C)NC(=O)NC(=O)COC(=O)c1ccccc1Oc1ccccc1 | – | -39.6
20 | O=C(/C=C/c1ccccc1)Nc1sc2c(c1C(=O)O)CCC2 | – | -6.98
21 | O=C(NCCCn1ccnc1)C(=O)NCC1OCCN1S(=O)(=O)c1ccc(F)cc1 (stereo not given) | – | -13.4
22 | NC(=O)CC(NC(=O)Cc1ccc(Br)cc1)c1ccc(NC2CC3CCC2C3)c([N+](=O)[O-])c1 (stereo not given) | 15.8 µM (active) | –
23 | O=C(NCCCN1CCCC1)c1ccc2c(c1)N(Cc1ccccc1F)C(=O)c1ccccc1S2=O (stereo not given) | 12.6 µM (active) | –
24 | O=C(CSc1nnc(-c2ccco2)o1)N1c2ccccc2CCc2ccccc21 | 10 µM (active) | –
25 | O=C(COc1cccc2ccccc12)Nc1ccc(Cl)cc1C(=O)O | – | -10

Row | Compound | Potency | activity change, negative = inhibition [%]
26 | Cc1cccc(-c2ccc3ncnc(NCc4cccs4)c3c2)c1 | 7.08 µM (active) | –
27 | O=C(O)c1ccc(/C=N/NC(=O)c2ccc3c(c2)OCCO3)cc1 | – | -8.6
28 | CSc1c[n+]2c(n1C)CCC2 | – | 4.49
29 | CCOc1ccc(/C=C2\SC(=S)N(C(C(=O)O)c3ccccc3)C2=O)cc1OC (stereo not given) | – | 0.811
30 | Nc1nc(CCl)nc(N(c2ccccc2)c2ccccc2)n1 | 8.91 µM (active) | –
31 | Cc1c(OC(C)C(=O)N2C[C@H]3C[C@@H](C2)c2cccc(=O)n2C3)ccc2c3c(c(=O)oc12)CCC3 (stereo not given in full) | 12.6 µM (active) | –
32 | COc1cccc(-c2ccc3ncnc(NCc4cccs4)c3c2)c1 | 11.2 µM (active) | –
33 | CN(C)S(=O)(=O)c1ccc(Cl)c(NC(=O)CN2C(=O)NC(C)(C3CC3)C2=O)c1 (stereo not given) | 14.1 µM (active) | –
34 | CC(C)(C)C1C/C(=C/c2ccccn2)C(=O)/C(=C/c2ccccn2)C1 (stereo not given) | 0.316 µM (active) | –
35 | COc1ccc(C(=O)NCC(=O)N/N=C/c2ccc([N+](=O)[O-])s2)cc1OC | 11.2 µM (active) | –
36 | Cc1cccc2cc3c(nc12)SC(=NCC1CCCO1)N(Cc1ccco1)C3 (stereo not given) | 1.78 µM (active) | –
37 | COc1ccc(C)cc1NC(=O)C(Sc1nnc(Nc2cc(C)ccc2OC)s1)c1ccccc1 (stereo not given) | 14.1 µM (active) | –
38 | Cc1c(O)ccc2c(CN(C)Cc3ccccc3)cc(=O)oc12 | 14.1 µM (active) | –
39 | O=C(COc1ccccc1)N1CCN(S(=O)(=O)c2ccc(Br)cc2)CC1 | 11.2 µM (active) | –
40 | COc1ccc(S(=O)(=O)N2CCCN(S(=O)(=O)c3ccc(OC)c(C)c3)CC2)cc1C | 14.1 µM (active) | –
41 | O=C1Nc2ccccc2/C1=C/C(=O)c1cccs1 | – | -23.8
42 | Nc1c(C(=O)CSc2nc3ccccc3o2)c(=O)[nH]c(=O)n1C1CC1 | 14.1 µM (active) | –
43 | O=[N+]([O-])c1ccc(Sc2cccc3cccnc23)c([N+](=O)[O-])c1 | 4.47 µM (active) | –
44 | S=c1[nH]nc(-c2cc(-c3ccccc3)n[nH]2)n1/N=C/C(Br)=C/c1ccccc1 | 6.31 µM (active) | –
45 | Cc1ccc(C(=O)NCCn2ccc3ccccc32)cc1[N+](=O)[O-] | – | 20.4
46 | COCCn1c(=O)[nH]c2cc(C(=O)NCc3ccccc3)ccc2c1=O | – | 2.77
47 | O=C(NC1CCC1)C1CCC(=O)N(Cc2ccccc2F)C1 (stereo not given) | – | -11.4
48 | COc1cc(/C=C/C(=O)c2ccc(Cl)s2)cc(OC)c1O | 14.1 µM (active) | –
49 | CCOC(=O)C1=C(C)N=c2s/c(=C\c3ccc(OCC(=O)O)cc3)c(=O)n2C1c1ccc(OC(C)C)cc1 (stereo not given) | 5.01 µM (active) | –
50 | O=C(NCc1cccnc1)/C(=C\c1ccc(-c2cccc(Cl)c2)o1)S(=O)(=O)c1ccccc1 | 12.6 µM (active) | –
